Data as given in PubChem BioAssay (Tox21).
Several values for one entry are separate records, joined by “and”; a condition that tells them apart may be missing. Equal entries are not always repeated. Records with an inconclusive call do not appear. A call without a number means that no potency is given here. The source holds several records for some structures; these can differ, active in one and inactive in another. Activity calls are given as the source filed them. Calls follow the shape of the dose curve; as a rule, active = well fitted curve in the direction sought with a large enough effect in the repeat runs; inconclusive = weak or mixed curves; inactive = no such curve, though single readings can be large; an effect the other way counts as inactive or inconclusive.

What was measured:
[1] = qHTS RealTime-Glo MT Cell Viability Assay in HepG2 cells - 40 hour (AID 1224870); also: nearly all actives have a fitted effect of over 50% in size
Procedure, shortened: (§1)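 HepG2 cells (600/well) mixed with RealTime-Glo MT reagent, settled 5 h at 37 C/5% CO2 before compound addition. Nonlytic NanoLuc luminescence from viable-cell prosubstrate reduction read repeatedly during 40 h treatment at 37 C.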

[2] = A CellTox Green Cytotoxicity Assay to monitor cytotoxicity in HEK293 cells - 40 hour (AID 1224871); also: nearly all actives have a fitted effect of over 45% in size
Procedure, shortened: (§2)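 Fluorescence from a DNA-binding dye excluded by viable cells was measured repeatedly in the same HEK293 wells (600 cells/well) during continuous compound exposure at 37 C. Each assay gives one read point: 0, 8, 16, 24, 32 or 40 h.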

[3] = qHTS RealTime-Glo MT Cell Viability Assay in HEK293 cells - 16 hour (AID 1224872); also: top concentration of the series differs between compounds; nearly all actives have a fitted effect of over 50% in size
Procedure, shortened: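 Homogeneous bioluminescent viability format in HEK293 cells (600 cells/well). Following 5 h at 37 C/5% CO2, 23 nL compound was pintooled; the signal was measured repeatedly during 40 h incubation.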

[4] = qHTS RealTime-Glo MT Cell Viability Assay in HepG2 cells - 8 hour (AID 1224873); also: nearly all actives have a fitted effect of over 55% in size
Procedure, shortened: as §1

[5] = qHTS RealTime-Glo MT Cell Viability Assay in HEK293 cells - 40 hour (AID 1224874); conditions: RealTime-Glo luminescence; max response: stronger effect = lower value; also: nearly all actives have a fitted effect of over 50% in size
Procedure, shortened: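 Luminescence, which tracks viable cell number through reduction of the prosubstrate to a NanoLuc substrate, was read over continuous 37 C culture. Cells (600/well) were premixed with reagent and rested 5 h before 23 nL of compound in DMSO was pinned.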

[6] = A CellTox Green Cytotoxicity Assay to monitor cytotoxicity in HEK293 cells - 24 hour (AID 1224875); also: series mostly up to about 77 µM; nearly all actives have a fitted effect of over 45% in size
Procedure, shortened: as §2

[7] = A CellTox Green Cytotoxicity Assay to monitor cytotoxicity in HepG2 cells - 16 hour (AID 1224876); also: nearly all actives have a fitted effect of over 45% in size
Procedure, shortened: (§3)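 Real-time cytotoxicity: fluorescence of a cell-impermeant cyanine dye binding DNA of dead HepG2 cells, measured repeatedly (0–40 h) during compound exposure at 37 C. Cells seeded 600/well with reagent, dosed after 5 h.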

[8] = A CellTox Green Cytotoxicity Assay to monitor cytotoxicity in HepG2 cells - 24 hour (AID 1224878); also: nearly all actives have a fitted effect of over 45% in size
Procedure, shortened: as §3

[9] = A CellTox Green Cytotoxicity Assay to monitor cytotoxicity in HepG2 cells - 40 hour (AID 1224879); also: nearly all actives have a fitted effect of over 40% in size; also: potency is read from the fitted curve at half-maximal effect
Procedure, shortened: as §3

[10] = qHTS RealTime-Glo MT Cell Viability Assay in HepG2 cells - 32 hour (AID 1224877); also: nearly all actives have a fitted effect of over 55% in size
Procedure, shortened: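 Cell number in HepG2 cultures estimated from NanoLuc luminescence generated by metabolic reduction of a prosubstrate by living cells. The homogeneous, nonlytic format allowed repeated reads at 0, 8, 16, 24, 32 and 40 h of compound exposure.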

Row | SMILES | Potency [1] | Potency [2] | Potency [3] | Potency [4] | max response [5] | Potency [6] | Potency [7] | Potency [8] | Potency [9] | Potency [10]
1 | COP(=S)(OC)Oc1ccc([N+](=O)[O-])cc1 | inactive | inactive | inactive | inactive | -19% (inactive) and -8.77% (inactive) | inactive | inactive | inactive | inactive | 
2 | C=C(C)C(=O)OCC1CO1 (stereo not given) | inactive | inactive | inactive | inactive | 9.74% (inactive) and -15.3% (inactive) | inactive | inactive | inactive | inactive | inactive
3 | Oc1cc(Cl)ccc1Cl | inactive | inactive | inactive | inactive | -8.7% (inactive) and -0.256% (inactive) | inactive | inactive | inactive | inactive | 
4 | N#Cc1cc(Br)c(O)c(Br)c1 | inactive | inactive | inactive | inactive | -28.3% (inactive) and -19.4% (inactive) | inactive | inactive | inactive | inactive | inactive
5 | O=P(O)(O)CCCl | inactive | inactive | inactive | inactive | -0.529% (inactive) and 21.1% (inactive) | inactive | inactive | inactive | inactive | 
6 | CCCCN(CC)c1c([N+](=O)[O-])cc(C(F)(F)F)cc1[N+](=O)[O-] | inactive | inactive | inactive | inactive | -1.03% (inactive) and 20.2% (inactive) | inactive | inactive | inactive | inactive | inactive
7 | CC(O)CCO (stereo not given) | inactive | inactive | inactive | inactive | -0.607% (inactive) and 26.7% (inactive) | inactive | inactive | inactive | inactive | inactive
8 | c1nc[nH]n1 | inactive | inactive | inactive | inactive | -1.48% (inactive) and 17.9% (inactive) | inactive | inactive | inactive | inactive | 
9 | O=S(=O)(Oc1ccc(Cl)cc1)c1ccc(Cl)cc1 | inactive | inactive | inactive | inactive | -23.5% (inactive) and -4.71% (inactive) | inactive | inactive | inactive | inactive | inactive
10 | O=C(O)C(F)(F)C(F)(F)C(F)(F)C(F)(F)C(F)(F)C(F)(F)C(F)(F)F | inactive | inactive | inactive | inactive | -9.47% (inactive) and 7.44% (inactive) | inactive | inactive | inactive | inactive | inactive
11 | CCC(CC)Nc1c([N+](=O)[O-])cc(C)c(C)c1[N+](=O)[O-] | inactive | inactive | inactive | inactive | 7.22% (inactive) | inactive | inactive | inactive | inactive | 
12 | CC(C)c1ccc(CO)cc1 | inactive | inactive | inactive | inactive | 0.21% (inactive) and 0.88% (inactive) | inactive | inactive | inactive | inactive | 
13 | Cc1cc(C)cc(C)c1 | inactive | inactive | inactive | inactive | 1.65% (inactive) and -3.48% (inactive) | inactive | inactive | inactive | inactive | inactive
14 | O=C1C=CC(=O)C=C1 | inactive | inactive | inactive | inactive | 13.4% (inactive) | inactive | inactive | inactive | inactive | 
15 | COc1ccc(C=O)cc1 | inactive | inactive | inactive | inactive | 7.64% (inactive) and 1.9% (inactive) | inactive | inactive | inactive | inactive | inactive
16 | c1ccc(-c2cccc(-c3ccccc3)c2)cc1 | inactive | inactive | inactive | inactive | -23.8% (inactive) | inactive | inactive | inactive | inactive | inactive
17 | CCCCCCCCCCCOC(=O)c1ccccc1C(=O)OCCCCCCCCCCC | inactive | inactive | inactive | inactive | 1.36% (inactive) and 2.6% (inactive) | inactive | inactive | inactive | inactive | 
18 | C=CCc1ccc(OC)cc1 | inactive | inactive | inactive | inactive | -1.64% (inactive) and 2.11% (inactive) | inactive | inactive | inactive | inactive | inactive
19 | CCCCCCOC(=O)c1ccccc1C(=O)OCCCCCC | inactive | inactive | inactive | inactive | -22.3% (inactive) | inactive | inactive | inactive | inactive | inactive
20 | Cc1ccc(OP(=O)(Oc2ccc(C)cc2)Oc2ccc(C)cc2)cc1 | inactive | inactive | inactive | inactive | -19.7% (inactive) | inactive | inactive | inactive | 4.36 µM (active) and inactive | 
21 | CC(C)=CC1C(C(=O)OCc2coc(Cc3ccccc3)c2)C1(C)C (stereo not given) | inactive | inactive | inactive | inactive | -17.8% (inactive) | inactive | inactive | inactive | inactive | 
